# NPSR antagonist: antagonists of human neuropeptide S receptor cAMP signaling. actives 1% (n = 220,000). AID 1461. CHO-NPSR cells, cAMP TR-FRET, antagonist mode. Potency, µM (doses to about 38.3 µM), for inactives: at the highest dose activity change, negative = inhibition, most hits filed as inhibitors; further: nearly all actives have a fitted effect of over 50% in size
# Target sequence (Q6W5P4 whole entry, looked up): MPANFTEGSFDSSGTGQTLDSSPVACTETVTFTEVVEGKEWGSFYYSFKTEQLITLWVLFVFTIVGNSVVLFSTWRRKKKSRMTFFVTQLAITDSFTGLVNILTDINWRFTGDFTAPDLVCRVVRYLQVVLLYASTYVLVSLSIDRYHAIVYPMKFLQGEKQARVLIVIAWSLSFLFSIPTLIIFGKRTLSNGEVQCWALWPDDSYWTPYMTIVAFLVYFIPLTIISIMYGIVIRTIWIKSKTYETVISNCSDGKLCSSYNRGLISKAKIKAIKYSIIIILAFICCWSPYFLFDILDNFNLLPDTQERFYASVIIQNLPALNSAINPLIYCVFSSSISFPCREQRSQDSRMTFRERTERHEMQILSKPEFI
# Tau FP inhib: inhibitors of human tau fibril formation. actives 0.39% (n = 280,000). K18 P301L tau heparin fibrillization, Alexa594 FP, 6 h. P10636. Potency, µM (highest dose often 57.7 µM), for inactives: at the top dose activity, negative = inhibition, usual class: inhibitors; further: nearly all actives have a fitted effect of over 55% in size
# Target sequence (P10636 561-689 P618L limits assumed): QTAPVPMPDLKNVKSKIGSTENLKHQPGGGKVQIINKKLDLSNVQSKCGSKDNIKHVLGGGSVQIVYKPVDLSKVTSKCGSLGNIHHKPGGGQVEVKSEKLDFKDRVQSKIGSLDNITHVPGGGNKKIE
#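 Steps: dispense K18 P301L tau (15 uM plus 0.24 uM Alexa 594 tracer, final) in pH 7 sodium acetate; add compound; add heparin (20 uM final); incubate 6 hr, 37 C; add ThT (30 uM final); after 1 hr ambient, read FP.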
# KinaseGlo FLuc: counter-screen: inhibitors of Kinase-Glo firefly luciferase. Kinase-Glo luciferase, ATP luminescence, 8 min. Potency, µM (series often up to 38.3 µM), without a hit: at the highest dose activity change, negative = inhibition, hits mostly inhibitors. actives 0.28% (n = 200,000). AID 1379; further: nearly all actives have a fitted effect of over 60% in size
#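 Recombinant Kinase-Glo luciferase, 10 uM ATP (linear range), luciferin; imidazole pH 7.2 / KCl / MgCl2 / Tween / BSA buffer; 8 min RT; luminescence.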
# Tau fluor counter: counter-screen for tau fibril formation inhibitors. tau K18 P301L Alexa594 fluorescence, heparin fibrillization. Potency, µM (highest dose often 57.7 µM), for inactives: at the highest dose activity change, negative = decrease. actives 0.93% (n = 280,000); further: nearly all actives have a fitted effect of over 55% in size
#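 Human tau K18 P301L (15 uM unlabeled, 0.24 uM Alexa 594-labeled) in 100 mM sodium acetate pH 7 with 20 uM heparin, 6 hr at 37 C. ThT 30 uM added, 1 hr ambient; Alexa 594 FP and total fluorescence read at 555/632 nm.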
# Tau ThT inhib: tau fibrillization inhibition (ThT binding); P10636; recombinant tau K18 P301L (four-repeat tau fragment), heparin-induced fibrillization, ThT fluorescence; Potency, µM (doses to about 57.4 µM), for inactives: at the top dose activity, negative = inhibition, actives largely listed as inhibitors; actives 2.1% (n = 270,000); AID 1460; further: nearly all actives have a fitted effect of over 55% in size
#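 Tau K18 P301L fragment (15 uM unlabeled plus 0.24 uM Alexa 594-labeled) in 100 mM sodium acetate pH 7 with compound, fibrillization induced by 20 uM heparin for 6 hr at 37 C. Thioflavin T (30 uM) added, fluorescence read after 1 hr (ex 450, em 510 nm).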
# An asterisk follows results filed as active; u = inconclusive; x = not tested or not shown; [ ] = remark or other dose. A selection: hits, their analogues and other compounds. The true share with any hit is near 3.3%. The call rests on the fitted dose curve; in most records, active means well fitted curve in the direction sought with a large enough effect; inconclusive means small, poorly fitted or top-dose-only effect, or another doubt; inactive means no such curve, though single readings can be large; an effect the other way counts as inactive or inconclusive. On the % scale 0 is the no-effect control and ±100 the full control effect; potency means the concentration at half of the fitted maximal effect.
SMILES,NPSR antagonist,Tau FP inhib,KinaseGlo FLuc,Tau fluor counter,Tau ThT inhib
Cc1cc(=O)n2[nH]c(N)c(N=Nc3ccccc3)c2n1,-33%,7%,-10%,0%,u
CCC(=O)Oc1ccc(NC(=O)c2ccco2)cc1,17%,4%,u,2%,-1%
NC(=O)c1ccccc1N/C=C/C(=O)c1ccc(F)cc1,-19%[46.1 µM],-4%,7.9µM*,-11%,-8%
CCCCC(CC)C/C=C1\CC(C(=O)OCC)Oc2ccccc21 (stereo not drawn) (tested in a mixture with another compound),x,-7%[81.3 µM],1%[39.9 µM],u,-22%[81.4 µM]
Cc1ccc(C(=O)N2CCc3cc(CNC(=O)CCc4ccccc4)ccc32)cc1,x,9%,x,4%,-3%
COC(=O)C1=C(O)/C(=C\c2cc(C)n(-c3ccccc3F)c2C)N=C1C,-24%,-3%,-1%,-16%,u
CC1=C(C(=O)N2CCN(c3ccc(Cl)cc3)CC2)C2(CCC(C)CC2)OC1=O (stereo unspecified),x,-3%,x,-23%,-7%
CCOc1ccc(C(=O)NCCSc2c(C)[nH]c3ccccc23)cc1OCC,x,u,x,14µM*[quencher],u
O=c1cc(-c2ccc(Cl)c(Cl)c2)[nH][nH]1,1%[46.1 µM],u,0%,u,3.2µM*
Cc1[nH]c2ccccc2c1/C=N/Nc1cccc(C(=O)O)c1,-6%,-8%,x,u,13µM*
O=C1/C(=C/c2ccc(O)cc2)CCc2ccc([N+](=O)[O-])cc21,-19%,12%,2%,-29%,u
O=C(O)c1cc(S(=O)(=O)Nc2cccc(Cl)c2)ccc1O,x,x,0%,x,x
CC(C)CNC(=O)C(=O)Nc1c2c(nn1-c1ccccc1)CS(=O)(=O)C2,x,2%,x,3%,-7%
CCCc1[nH]nc2c1C(c1cccnc1)C(C#N)=C(N)O2 (stereo unspecified),3%[46.1 µM],u,2%,u,18µM*
Cc1cc([N+](=O)[O-])ccc1NCc1ccccc1,-15%[46.1 µM],-6%,-3%,-22%,u
Cc1cccc(-c2nc(Cn3c(=O)cc(-c4ccccc4)c4c(C)nn(C)c43)c(C)o2)c1,x,-2%,x,-2%,-19%
Cc1nonc1OCCN1CCN(c2ccccc2[N+](=O)[O-])CC1,3%,-1%,2%,-10%,-11%
COC(=O)/C(=C/Nc1ccc(O)cc1)[N+](=O)[O-],8%[46.1 µM],u,-4%,u,18µM*
COc1ccc(OC)c(CCNC(=O)Cn2ccc3cc(S(=O)(=O)N4CCCCC4)ccc32)c1,x,11%,x,-23%,-3%
O=C(O)c1cc(C(=O)C(=O)c2cc(C(=O)O)c(O)c3ccccc23)c2ccccc2c1O,x,x,-2%[7.66 µM],x,x
O=C(N/N=C/c1c[nH]c2ccccc12)c1[nH]c2ccc(Br)cc2c1-c1ccccc1,-43%,-13%,5%,4µM*[quencher],u
CCCn1c(NCc2ccccc2C)nc2ccccc21,x,4%,x,-6%,-3%
N#C/C(=C\c1ccc(O)c([N+](=O)[O-])c1)c1nc2ccccc2s1,-31%,-1%,-4%,u,2.2µM*
COC(=O)c1[nH]c2ccc(Cl)cc2c1NC(=O)CN1CCc2cc(OC)c(OC)cc2C1,-22%[46.1 µM],3%,0%,18µM*[quencher],u
CC(=O)N1CCCc2cc(S(=O)(=O)N3CCC(C(=O)Nc4cccc(Cl)c4C)CC3)ccc21,x,-1%,x,-6%,4%
SMILES,NPSR antagonist,Tau FP inhib,KinaseGlo FLuc,Tau fluor counter,Tau ThT inhib
CN1CCc2cccc3c2[C@@H]1Cc1ccc(O)c(O)c1-3,10%,28µM*,-4%,28µM*[quencher],28µM*
Cc1ccc2nc(-c3cccnc3)oc2c1,-9%[46.1 µM],-5%,-7%,-4%,-5%
CCOC(=O)c1sc2nc(N3CCOCC3)c3c(c2c1N)CC(C)(C)N(C)C3,-10%[46.1 µM],-3%,-1%,-9%,-5%
CCN1/C(=C/c2ccc3cccc(C)c3[n+]2CC)Sc2ccccc21,10µM*,u,-1%,18%,u
Cc1ccc(C)c(N2CCN(Cc3csc(C)c3)CC2)c1,x,10%,x,-2%,-5%
CCCCNC(=S)NCc1ccc2[nH]c(C)cc2c1,-8%,13%,-1%,u,-11%
Cc1ccc2nc(/C(C#N)=C\c3ccc(Oc4ccc([N+](=O)[O-])cn4)cc3)[nH]c2c1,-16%,3%,-5%,u,5µM*
Cc1ccccc1-c1ncnn1-c1sc2c(c1C#N)CCCCC2,x,-8%,x,u,u
Nn1c(Nc2ccccc2)nc2sc3c(c2c1=O)CCC3,-29%[46.1 µM],2%,-1%,28µM*[quencher],20µM*
O=C(Nc1cc(Cl)cc(Cl)c1)c1ccc(F)c(S(=O)(=O)NCc2ccccc2Cl)c1,x,8.9µM*,x,u,4%
CC[C@H](NC(C)C)[C@H](O)c1ccc(O)c(O)c1,x,x,2%[17.1 µM],x,x
O=C(O)CCNc1cc2ccccc2cc1C(=O)O,-3%[46.1 µM],u,9%,-25%,16µM*
N#CCCn1c(=O)c(-c2cc(F)cc(F)c2)nc2cnc(Oc3cccc(Cl)c3)nc21,x,x,-2%,x,x
CCOc1ccccc1NS(=O)(=O)c1ccc2c(c1)oc(=O)n2C,x,3%,x,-7%,5%
COc1ccc2c(c1)c(CC(=O)OCC(N)=O)c(C)n2C(=O)c1ccc(Cl)cc1,-27%,-9%,x,-18%,-4%
CC(CCc1ccccc1)NC(=O)CCCCCNc1nc(=S)[nH]c2ccccc12 (stereo unspecified),-14%,-10%,-6%,-10%,0%
C=CCN1C(=O)/C(=C\c2ccco2)C(C(=O)OC)=C1C,-7%,4%,-3%,-5%,1%
N#CCCn1nc(-c2ccc(Br)cc2)cc1Nc1ccccc1NC(=O)C(F)(F)F,-17%,15%,0%,20µM*[quencher],u
Cn1nccc1C(=O)Nc1ccc2c(c1)OCCO2,-14%,5%,13µM*,-2%,-12%
CCC(C)C(=O)Nc1nc(C)c(-c2csc(Nc3cc(OC)ccc3OC)n2)s1 (stereo unspecified),-24%[46.1 µM],u,-1%,14µM*[quencher],u
CCOc1ccc(-c2ccc(/C=C3/C(=N)N4C(C)=CSC4=NC3=O)o2)c([N+](=O)[O-])c1,4%,14%,0%,u,3.2µM*
CCOc1ccc(C2NC(=O)C(C#N)=C(S)N2c2ccc(C)cc2)cc1OC (stereo unspecified),-14%[46.1 µM],u,-1%,-24%,32µM*

# From PubChem BioAssay
